Source: PubChem BioAssay (NCI)
The panel holds about 79,000 compounds, 15% with a hit somewhere; the sample as a whole holds those more often. A number with no mark means an inactive call. Activity calls are given as the source filed them. Cut-off read from the data, not from the text of the source: active = growth inhibition above about 70%; inactive = the rest.

Columns and labels:
[1] = NCI Yeast Anticancer Drug Screen. Data for the rad50 strain (AID 155);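 note: 0% = growth of vehicle-only cultures of the same strain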; conditions: S. cerevisiae rad50 strain growth inhibition, active compounds read high
How it was run: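 Vehicle-treated cultures provide the reference for the growth inhibition reported for compound-exposed, repair-deficient yeast.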

[2] = NCI Yeast Anticancer Drug Screen. Data for the mec2-1 strain (AID 157); conditions: S. cerevisiae mec2-1 strain, active compounds read high
How it was run: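 Each compound was tested on mec2-1 yeast, a strain altered in DNA damage repair or cell cycle control. Growth inhibition is reported relative to vehicle.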

[3] = NCI Yeast Anticancer Drug Screen. Data for the sgs1 mgt1 strain (AID 161);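 note: 0% = growth of cultures given vehicle only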; conditions: S. cerevisiae sgs1 mgt1 strain, active compounds read high
How it was run: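 Genetically altered yeast, compound exposure, growth inhibition relative to vehicle.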

[4] = NCI Yeast Anticancer Drug Screen. Data for the cln2 rad14 strain (AID 165);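 note: 0% = growth equal to vehicle treated cultures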; conditions: S. cerevisiae cln2 rad14 strain, active compounds read high
How it was run: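 Test compounds were added to cln2 rad14 yeast cultures; inhibition of growth was then determined by comparison with vehicle treatment.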

[5] = NCI Yeast Anticancer Drug Screen. Data for the bub3 strain (AID 167); conditions: S. cerevisiae bub3 mutant strain, active compounds read high
How it was run: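 Mutant yeast screening strain plus compound; vehicle-treated cultures serve as the 0% inhibition reference.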

[6] = NCI Yeast Anticancer Drug Screen. Data for the mlh1 rad18 strain (AID 175); conditions: S. cerevisiae mlh1 rad18 strain growth inhibition, active compounds read high
How it was run: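 Inhibition values reflect reduced growth of mutant yeast versus vehicle-treated controls following compound exposure; the mutations affect DNA damage repair.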

[7] = at 5.0 µM (retest, dose inferred, filed as 0.5)
[8] = at 50.0 µM (retest, dose inferred, filed as 5.0)

Structure (SMILES) | growth inhibition [1, 7] | growth inhibition [1, 8] | growth inhibition ([1]; at 50.0 µM) | growth inhibition [2, 7] | growth inhibition [2, 8] | growth inhibition ([2]; at 50.0 µM) | growth inhibition [3, 7] | growth inhibition [3, 8] | growth inhibition ([3]; at 50.0 µM) | growth inhibition [4, 7] | growth inhibition [4, 8] | growth inhibition ([4]; at 50.0 µM) | growth inhibition [5, 7] | growth inhibition [5, 8] | growth inhibition ([5]; at 50.0 µM) | growth inhibition [6, 7] | growth inhibition [6, 8] | growth inhibition ([6]; at 50.0 µM)
Clc1ccccc1C(c1ccccc1)(c1ccccc1)n1ccnc1 | 44% | 99% (active) | 99.3% (active) | 20% | 99% (active) | 99.8% (active) | 53% | 99% (active) | 99.6% (active) | 18% | 99% (active) | 99.2% (active) | 34% | 99% (active) | 99.6% (active) | 30% | 99% (active) | 99.7% (active)
CCC1CCCCN1C(=S)N/N=C(\C)c1ccccn1 (configuration not stated) | 29% | 98% (active) | 90.5% (active) | 19% | 99% (active) | 94.1% (active) | 28% | 99% (active) | 89.8% (active) | 21% | 99% (active) | 91.7% (active) | 21% | 99% (active) | 90% (active) | 23% | 98% (active) | 90.5% (active)
Cc1cc(C(N)=O)cc(C)c1C(=O)OCCCl | -4% | -1% | 31.7% | -5% | -2% | 66.4% | -4% | -2% | -4.05% | -3% | -8% | -114% | -2% | -2% | 51.9% | -57% | 0% | 58.1%
COc1ccc(C(Cn2ccnc2)Sc2ccc(Cl)c(Cl)c2)cc1 (configuration not stated) | 74% (active) | 97% (active) | 92.9% (active) | 60% | 97% (active) | 93.8% (active) | 72% (active) | 97% (active) | 88.7% (active) | 47% | 86% (active) | 90.7% (active) | 76% (active) | 98% (active) | 86.5% (active) | 81% (active) | 96% (active) | 91.3% (active)
CCCCCCCCC(=O)OCCCC(CCC(CCC1CCCO1)OC(=O)CCCCCCCC)OC(=O)CCCCCCCC (configuration not stated) | -19% | 10% | 82.3% (active) | 3% | 12% | 37% | -12% | 33% | 42.4% | -17% | 31% | 14.3% | -7% | 12% | 29.8% | -2% | 23% | 62.4%
COC(=O)[C@]1(C)CCC[C@]2(C)c3ccc(C(C)C)cc3C(=O)[C@@H](Br)[C@@H]12 | 0% | 9% | 74.2% (active) | -2% | 46% | 51.9% | 3% | 58% | 63.5% | -12% | 44% | 22.1% | 2% | 52% | 82.4% (active) | -11% | 49% | 71.8% (active)
COc1cc(N(CCC#N)CCC#N)ccc1/C(N=Nc1ccc([N+](=O)[O-])cc1)=N/NC(=O)c1cc(Br)ccc1O | 6% | 27% | 63% | 14% | 42% | 44.6% | -6% | 35% | 40.6% | 10% | 11% | 55.1% | 8% | 48% | 51% | 15% | 37% | 46.1%
O=C(/C=C/c1ccccc1)CCC1C(=O)c2ccccc2C1=O | 24% | 40% | 3.25% | 10% | 33% | -9% | 14% | 42% | 1.05% | 10% | 20% | 17.8% | 12% | 51% | -12.6% | 22% | 50% | 4.6%
COc1ccc2nc3cc(Cl)ccc3c(NCCCCCN3CCCCC3)c2c1 | -3% | 70% (active) | 77.6% (active) | -3% | 31% | 39% | -7% | 26% | 47.1% | 1% | 45% | 63% | -4% | 4% | 59.4% | 0% | 47% | 59.9%
Nc1nc2ncc(CNc3ccc(C(=O)NC(CCC(=O)NC(CCC(=O)NC(CCC(=O)NC(CCC(=O)NC(CCC(=O)O)C(=O)O)C(=O)O)C(=O)O)C(=O)O)C(=O)O)cc3)nc2c(=O)[nH]1 (configuration not stated) | -19% | -9% | 25.2% | 0% | -6% | 18.3% | 0% | -12% | 24.6% | 12% | 1% | 47% | -5% | -2% | -19.5% | 10% | 20% | 8.35%
O=[n+]1c2ccccc2n([O-])c2cc(Cl)ccc21 | 95% (active) | 99% (active) | 98.7% (active) | 86% (active) | 100% (active) | 99.4% (active) | 77% (active) | 99% (active) | 99.1% (active) | 48% | 99% (active) | 96.7% (active) | 95% (active) | 100% (active) | 98.5% (active) | 94% (active) | 99% (active) | 99.1% (active)
O=C(Nc1ccc(Cl)c(Cl)c1)OCc1ccco1 | 51% | 68% | 91.4% (active) | 38% | 66% | 93% (active) | 47% | 99% (active) | 92.9% (active) | 35% | 90% (active) | 91.7% (active) | 41% | 81% (active) | 93.1% (active) | 48% | 76% (active) | 92% (active)
O=C(/C=C/c1ccccc1)c1ccccc1O | 9% | 78% (active) | 98.5% (active) | 4% | 49% | 99.2% (active) | 4% | 55% | 46% | 2% | 40% | 53.6% | 1% | 80% (active) | 49.1% | 1% | 78% (active) | 45.6%
CC1(C)N=c2cc3c(cc2N1c1ccc(Cl)cc1)=Nc1ccccc1N3c1ccc(Cl)cc1 | 17% | -4% | 96.1% (active) | 7% | -4% | 94.2% (active) | 16% | 1% | 97.1% (active) | 10% | -4% | 95.2% (active) | 7% | 1% | 94% (active) | 35% | -5% | 96.3% (active)
C[C@@H]1CCC([C@@H](C)[C@H]2CC[C@H]3[C@@H]4CC[C@H]5C[C@@H](O)CC[C@]5(C)[C@H]4CC[C@]23C)=NC1 | 73% (active) | 98% (active) | 87.5% (active) | 60% | 98% (active) | 89% (active) | 90% (active) | 99% (active) | 91.6% (active) | 60% | 98% (active) | 88.7% (active) | 84% (active) | 98% (active) | 88.5% (active) | 95% (active) | 98% (active) | 89% (active)
N#CC(I)CS(=O)(=O)c1ccccc1 (configuration not stated) | 99% (active) | 99% (active) | 54.7% | 100% (active) | 99% (active) | 98.7% (active) | 99% (active) | 99% (active) | 99.3% (active) | 99% (active) | 99% (active) | 55% | 99% (active) | 99% (active) | 45.4% | 99% (active) | 98% (active) | 42.7%
O=[N+]([O-])C=C(c1ccccc1)c1ccccc1 | -23% | 93% (active) | 96.8% (active) | -12% | 89% (active) | 87.8% (active) | 7% | 86% (active) | 77.8% (active) | -20% | 63% | 76.8% (active) | -1% | 90% (active) | 88% (active) | -12% | 94% (active) | 93.2% (active)
COc1cc2c(c(OC)c1OC)-c1ccc(NCc3ccccc3)c(=O)cc1[C@@H](NC(C)=O)CC2 | 17% | 96% (active) | 49% | 9% | 89% (active) | 80.8% (active) | 16% | 98% (active) | 68.3% | 18% | 98% (active) | 73.7% (active) | 14% | 88% (active) | 68.3% | 16% | 97% (active) | -53.5%
CC1=CC[C@@H]2[C@@H](CC[C@@]2(C)O)C(C)(C)[C@H]1CC[C@@H]1[C@@]2(C)CCC(=O)C(C)(C)O[C@@H]2CC[C@]1(C)O | 20% | 57% | 74.8% (active) | 13% | 37% | 62.9% | -1% | 78% (active) | 72.2% (active) | 16% | 70% (active) | 55.2% | 10% | 73% (active) | 62.1% | 25% | 62% | 22.9%
